High-throughput results deposited in PubChem BioAssay by Johns Hopkins Ion Channel Center.
KCNQ2 block: blocks the rat KCNQ2 potassium channel | O88943 | CHO-K1 KCNQ2, FluxOR thallium flux, 20 min; stronger effect = lower value | B-score at 10 µM | hit rate 1.1% among 310,000;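 active = fluorescence ratio B-score at most minus 3 library SDs, with starting brightness B-score within 2 library SDs, cut at about -5.5 in these data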
Target sequence (O88943 whole entry, looked up): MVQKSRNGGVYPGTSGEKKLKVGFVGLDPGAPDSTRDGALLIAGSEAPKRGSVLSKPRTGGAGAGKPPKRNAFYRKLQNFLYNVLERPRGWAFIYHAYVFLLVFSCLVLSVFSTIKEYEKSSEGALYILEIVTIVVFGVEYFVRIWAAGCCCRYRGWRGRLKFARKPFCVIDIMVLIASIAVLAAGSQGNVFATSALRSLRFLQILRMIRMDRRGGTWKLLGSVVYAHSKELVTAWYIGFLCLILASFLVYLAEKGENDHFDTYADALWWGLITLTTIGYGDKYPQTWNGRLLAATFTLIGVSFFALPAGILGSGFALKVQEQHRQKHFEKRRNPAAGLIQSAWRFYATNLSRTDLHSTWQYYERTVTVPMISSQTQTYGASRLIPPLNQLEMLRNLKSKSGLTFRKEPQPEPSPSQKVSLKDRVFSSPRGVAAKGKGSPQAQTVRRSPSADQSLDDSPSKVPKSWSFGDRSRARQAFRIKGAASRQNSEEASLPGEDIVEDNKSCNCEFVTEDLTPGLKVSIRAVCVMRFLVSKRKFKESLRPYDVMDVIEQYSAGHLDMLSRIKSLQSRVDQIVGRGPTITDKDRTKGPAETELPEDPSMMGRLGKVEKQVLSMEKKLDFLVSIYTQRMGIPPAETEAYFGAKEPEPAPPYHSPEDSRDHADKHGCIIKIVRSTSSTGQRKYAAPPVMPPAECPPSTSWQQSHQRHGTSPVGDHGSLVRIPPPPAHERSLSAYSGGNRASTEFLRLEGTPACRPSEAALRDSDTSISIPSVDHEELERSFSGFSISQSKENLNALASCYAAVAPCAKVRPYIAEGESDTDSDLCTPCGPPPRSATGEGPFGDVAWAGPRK
KCNQ2 enhance: enhances the rat KCNQ2 potassium channel | CHO-K1 KCNQ2, FluxOR thallium flux fluorescence; stronger effect = higher value | B-score at 10 µM | hit rate 0.54% among 310,000 | O88943;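 active = fluorescence ratio B-score at least 3 SD of library B-scores, with initial fluorescence B-score within 3 of them, cut at about 5.3 in these data; same plate scores as AID 2156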;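 note: B-score of peak minus minimum over baseline fluorescence ratio after K+ and Tl+ stimulus; positive B-score means potentiation of KCNQ2 with more thallium influx and brighter signal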
Kir21 confirm: confirmation of mouse Kir2.1 potassium channel inhibitors; Tl flux remaining, % of negative control (stronger effect = lower value), % at 10 µM; hit rate 41% among 2,300; AID 2032; shares compounds with KCNQ2 enhance; Kir2.1-expressing cells, FluxOR thallium flux fluorescence; stronger effect = lower value;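 active = Primary-screen hit whose thallium flux fell at least 3 control SD below untreated wells in both duplicates, with normal baseline fluorescence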
HEK293 ctr: alters thallium flux in parental HEK293 cells, Kir2.1 counter-screen; shares compounds with KCNQ2 enhance; FluxOR signal as % of negative control (100 = no effect), % at 10 µM; FluxOR thallium flux fluorescence; 0% = unstimulated blank wells; hit rate 19% among 2,300;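 active = dye signal at least 3 control SD above or below untreated wells in both duplicates, raw fluorescence within 3, either direction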;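 note: percent is based on the flux ratio of peak minus minimum fluorescence over baseline F0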
CHO-K1 ctr: alters thallium flux in parental CHO-K1 cells, KCNQ2 counter-screen. AID 2282. activity increase over 3SD of controls, % at 10 µM. hit rate 43% among 1,200. FluxOR thallium flux fluorescence; zero = vehicle mean+3SD, 100% = vehicle-minus-blank window. shares compounds with KCNQ2 enhance;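 active = signal rise of at least 3 SD above the untreated control mean, in both duplicate wells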;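 note: counter screen of KCNQ2 potentiator hits so any rise reflects channel-independent effects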
KCNQ1 pot spec: human KCNQ1 counter-target activity of KCNQ2 potentiators. CHO KCNQ1 stable, FluxOR thallium flux fluorescence; beyond 3SD, as % of vehicle-control signal. hit rate 28% among 1,200. activation over 3SD threshold, % at 10 µM. shares compounds with KCNQ2 enhance;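 active = fluorescence ratio rise of at least 3 SD of vehicle wells above their mean, in both replicate wells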
KCNQ2 pot confirm: confirmation of rat KCNQ2 potassium channel potentiators. shares compounds with KCNQ2 enhance. hit rate 68% among 1,200. potentiation, less the hit threshold, % at 10 µM. CHO-KCNQ2 cells, FluxOR thallium flux fluorescence. AID 2287;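 active = fluorescence ratio rising 3 SD or more over the vehicle control mean in both replicates, plus primary screen hit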;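 note: peak minus minimum thallium fluorescence divided by baseline after K/Tl stimulus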
Kir2-1 sel: tests whether KCNQ2 potentiators also affect mouse Kir2.1. HEK293 Kir2.1, FluxOR thallium flux fluorescence. hit rate 2% among 1,200. activity over 3SD threshold, % at 10 µM. shares compounds with KCNQ2 enhance;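 active = fluorescence ratio rise of at least 3 SD above the vehicle-control mean, seen in both replicates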
KCNQ2 W236L MoA: KCNQ2 potentiators acting on retigabine-insensitive rat KCNQ2 W236L mutant; CHO KCNQ2-W236L, automated patch clamp current; AID 2558; shares compounds with KCNQ2 enhance; hit rate 10% among 940; current increase over 3SD of negative controls (%), stronger effect = higher value, % at 25 µM;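 active = current increase at least 3 SD of the untreated controls above them in both duplicate recordings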
Each line names hits and unclear results; the compound was inactive in the other large screens (follow-up assays come after a bar, where shown). Shown are actives, neighbours in structure and some others; about 1.6% of the full set was active somewhere.

CC(C)Oc1ccc(S(=O)(=O)N2CCOCC2)cc1NC(=O)c1cc([N+](=O)[O-])ccc1N1CCOCC1	none (no result: KCNQ2 enhance)
CCN(CC(=O)Nc1c(F)cccc1F)C(=O)/C=C/c1ccc(Br)s1	none (no result: KCNQ2 enhance)
CCN(CC)S(=O)(=O)c1ccc(-c2nnc(SC)o2)cc1	none
Cc1ccc(C(=O)N/C(=C\c2ccco2)C(=O)N2CCOCC2)cc1C	none
CC(NC(=O)c1ccccc1Cl)c1ccc(-n2ccnc2)cc1 (configuration not stated)	none
O=C(/C=C/c1cccs1)NCc1ccc2c(c1)OCO2	KCNQ2 enhance 8.6 | Kir21 confirm inactive | HEK293 ctr inactive | CHO-K1 ctr 11.5 | KCNQ1 pot spec inactive | KCNQ2 pot confirm 1.0 | Kir2-1 sel inactive | KCNQ2 W236L MoA inactive
C=C[C@H]1CN2CC[C@H]1C[C@H]2[C@H](O)c1ccnc2ccc(OC)cc12	none
COc1ccc(CC(=O)Nc2ccccc2Oc2ccccc2)cc1	KCNQ2 enhance 10.3 | Kir21 confirm inactive | HEK293 ctr inactive | CHO-K1 ctr inactive | KCNQ1 pot spec inactive | KCNQ2 pot confirm 17.2 | Kir2-1 sel inactive | KCNQ2 W236L MoA inactive
COc1ccc(/C=N/c2sc3c(c2C#N)CCN(Cc2ccccc2)C3)c(O)c1	none (no result: KCNQ2 enhance)
CCOC(=O)C1CCCN(C(=O)c2[nH]c3ccc(OC)cc3c2C)C1 (configuration not stated)	none (no result: KCNQ2 enhance)
CCOC(=O)c1c(C)n(CCNC(C)=O)c2ccc(OC)cc12	none (no result: KCNQ2 enhance)
O=C(CCNC(=O)C1CCN(S(=O)(=O)c2ccc(F)cc2)CC1)NCCc1ccc(Cl)cc1	none (no result: KCNQ2 enhance)
CC(=O)Nc1ccc(S(=O)(=O)N2CCCC2C(=O)Nc2ccc3c(c2)OCCO3)cc1 (configuration not stated)	none
O=C(Cc1ccc(Br)cc1)Nc1ccccc1N1CCCC1	KCNQ2 enhance 18 | Kir21 confirm inactive | HEK293 ctr inactive | CHO-K1 ctr inactive | KCNQ1 pot spec inactive | KCNQ2 pot confirm 52 | Kir2-1 sel inactive | KCNQ2 W236L MoA inactive
Cc1cc2cccc(C)c2nc1SCC(=O)NC1CCCCC1	KCNQ2 enhance 12.6 | Kir21 confirm inactive | HEK293 ctr inactive | CHO-K1 ctr inactive | KCNQ1 pot spec inactive | KCNQ2 pot confirm 0.3 | Kir2-1 sel inactive | KCNQ2 W236L MoA inactive
Cn1c(-c2ccc(F)cc2)cnc1NCc1ccc(F)cc1	none (no result: KCNQ2 enhance) | Kir21 confirm 38% | HEK293 ctr inactive
CC(C)OC(=O)c1cccc(-c2ccc(C=O)o2)c1	none
COc1ccccc1/C=C/CN1CCSCC1	none (no result: KCNQ2 enhance)
Cc1ccc(S(=O)(=O)N(CC(=O)Nc2ccc(C(N)=O)cc2)C(=O)N2CCN(C)CC2)cc1	none (no result: KCNQ2 enhance)
CCCCC1(C(=O)OCC)CC(CSC(=N)N)OC1=O (configuration not stated)	none (no result: KCNQ2 enhance)
Cc1ccc(Cl)cc1NC(=O)C1CCCN(S(C)(=O)=O)C1 (configuration not stated)	none
CC(C)(C)c1ccc(/C=C2/SC(N3CCCC3)=NC2=O)cc1	KCNQ2 enhance 6.94 | Kir21 confirm inactive | HEK293 ctr inactive | CHO-K1 ctr 4.3 | KCNQ1 pot spec inactive | KCNQ2 pot confirm 12.0 | Kir2-1 sel inactive | KCNQ2 W236L MoA 0.6%
CC(=O)OC1=C(C#N)Cn2ccc3cccc1c32	none | Kir21 confirm 55% | HEK293 ctr inactive
CC(NC(=O)c1cc(F)c(F)c(F)c1F)c1ccc(-n2ccnc2)cc1 (configuration not stated)	none
Cn1c(-c2ccc3c(c2)OCO3)cnc1NCc1ccc(Cl)cc1	none (no result: KCNQ2 enhance) | Kir21 confirm 21% | HEK293 ctr inactive
CCc1nc2sc3c(c2c(=O)n1NC(=O)CCl)CCCC3	KCNQ2 enhance 5.72 | Kir21 confirm inactive | HEK293 ctr inactive | CHO-K1 ctr inactive | KCNQ1 pot spec inactive | KCNQ2 pot confirm inactive | Kir2-1 sel inactive | KCNQ2 W236L MoA inactive
CCc1ccc2c(CN3CCN(Cc4ccccc4)CC3)cc(=O)oc2c1	none (no result: KCNQ2 enhance)
O=C(CSc1nc(=O)n(CCN2CCOCC2)c2c1CCCC2)Nc1ccc(F)cc1F	none (no result: KCNQ2 enhance)
Cc1ccccc1C(=O)NC(CC(C)C)C(=O)Nc1ccc(F)c([N+](=O)[O-])c1 (configuration not stated)	none (no result: KCNQ2 enhance)
CCN(c1cccc(C)c1)S(=O)(=O)c1cc2c3c(c1)CCC(=O)N3CCC2	none (no result: KCNQ2 enhance) | Kir21 confirm inactive | HEK293 ctr inactive
CC(=O)SCC(=O)N=c1sc2cc(F)ccc2n1C	KCNQ2 enhance 5.89 | Kir21 confirm inactive | HEK293 ctr inactive | CHO-K1 ctr inactive | KCNQ1 pot spec inactive | KCNQ2 pot confirm 5.6 | Kir2-1 sel inactive | KCNQ2 W236L MoA inactive
OC(CNCc1ccco1)Cn1c2ccccc2c2ccccc21 (configuration not stated)	none (no result: KCNQ2 enhance) | Kir21 confirm 72% | HEK293 ctr inactive
Cc1cc(CN2CCC(N3CCC(C(=O)NC4CC4)CC3)CC2)cc(C)c1O	none (no result: KCNQ2 enhance)
CCOC(=O)C1(Cc2ccccc2C)CCCN(C(=O)c2ccc(OC)o2)C1 (configuration not stated)	none
CC(Oc1ccc2c(-c3ccccc3)cc(=O)oc2c1)C(=O)NCC(O)c1ccccc1 (configuration not stated)	none
COc1ccc(NC(=O)/C(Cl)=C(/Cl)S(=O)Cc2ccccc2)cn1 (configuration not stated)	KCNQ2 enhance 12 | Kir21 confirm inactive | HEK293 ctr 64% | CHO-K1 ctr 0.3 | KCNQ1 pot spec inactive | KCNQ2 pot confirm 12 | Kir2-1 sel inactive | KCNQ2 W236L MoA 3.2%
CCCNC(=O)Cn1sc2nc(C)cc(C)c2c1=O	none
Oc1ccc(-c2nccc(-c3ccccn3)n2)cc1	none
Cc1cc(C)cc(N(CC(=O)Nc2ccccc2-c2ccccc2)S(=O)(=O)c2ccccc2)c1	none (no result: KCNQ2 enhance)
CCc1cc2c(CN(C)Cc3ccccc3F)cc(=O)oc2cc1O	none (no result: KCNQ2 enhance) | Kir21 confirm inactive | HEK293 ctr inactive
COc1ccc(NCc2nnc(SCC(=O)c3ccc(OC)cc3)o2)cc1	none
O=C(O)c1ccc(NC2=C(Cl)C(=O)c3ccccc3C2=O)cc1	KCNQ2 block -10.3 | Kir21 confirm inactive | HEK293 ctr inactive
O=C1c2ccccc2C(O)N1Cc1ccco1 (configuration not stated)	none
CN1CCN(S(=O)(=O)c2cccc(C(=O)NCCOc3ccccc3F)c2)CC1	none (no result: KCNQ2 enhance)
CC(C)CCNC(=O)c1onc(CSc2nc3ccccc3[nH]2)c1C(=O)NCCC(C)C	none (no result: KCNQ2 enhance)
S=C(NCc1ccccc1)Nc1nccs1	KCNQ2 enhance 9 | Kir21 confirm inactive | HEK293 ctr inactive | CHO-K1 ctr 26 | KCNQ1 pot spec inactive | KCNQ2 pot confirm inactive | Kir2-1 sel inactive
COc1ccc(S(=O)(=O)Nc2ccccc2C(=O)NCc2cccnc2)cc1OC	none (no result: KCNQ2 enhance)
